This note sets out measurements from PubChem BioAssay (NCATS).

The nature of test [1]: Quantitative High-Throughput drug screen in 47 multiple myeloma cell lines against the NCATS MIPE library collection: Karpas620_DSMZ cell viability assay (AID 1918959). Further: nearly all actives have a fitted effect of over 30% in size. Conditions: Karpas620 myeloma viability, CellTiter-Glo ATP luminescence, 48 h; series mostly up to 45.8 µM. The gist of the method:
(§1)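 Primary qHTS used for cherry-picking: cells at 500/well, library compounds for 48 h (37C, 5% CO2), luminescent ATP assay.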

Test [2] in a line: Quantitative High-Throughput drug screen in 47 multiple myeloma cell lines against the NCATS MIPE library collection: KMM1_JCRB cell viability assay (AID 1918960). Further: nearly all actives have a fitted effect of over 30% in size. Conditions: KMM1 myeloma viability, CellTiter-Glo ATP luminescence, 48 h; series mostly up to 45.8 µM. The procedure, abridged:
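Luminescence from CellTiter-Glo, taken after 5 min at room temperature, reports cellular ATP as viability. Cells (500 per well) had been treated 48 h at 37 °C with MIPE 4.0 compounds, scaled between DMSO and medium-only controls.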

Test [3] can be described thus: Quantitative High-Throughput drug screen in 47 multiple myeloma cell lines against the NCATS MIPE library collection: KHM11_PLB cell viability assay (AID 1918962). Further: nearly all actives have a fitted effect of over 35% in size. The settings on record: KHM11 myeloma cell viability, CellTiter-Glo ATP luminescence, 48 h; series mostly up to 45.8 µM. The gist of the method: as §1
A general note: ATP-based viability assays read luminescence as a measure of living cells.

The nature of test [4]: Quantitative High-Throughput drug screen in 47 multiple myeloma cell lines against the NCATS MIPE library collection: JIM3_ECACC cell viability assay (AID 1918963; further: nearly all actives have a fitted effect of over 35% in size). The settings on record: JIM3 myeloma viability, CellTiter-Glo ATP, 48 h; series mostly up to 45.8 µM. The gist of the method: as §1
Test [5] can be described thus: Quantitative High-Throughput drug screen in 47 multiple myeloma cell lines against the NCATS MIPE library collection: INA6_PLB cell viability assay (AID 1918965; further: nearly all actives have a fitted effect of over 55% in size). The settings on record: INA6 myeloma viability, CellTiter-Glo ATP luminescence, 48 h; series mostly up to 45.8 µM. The procedure, abridged:
(§2)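 We plated 500 myeloma cells per well, pinned in MIPE 4.0 compounds, and incubated for 48 hours at 37C. ATP was then quantified with CellTiter-Glo, with DMSO and media-only wells defining 100% and 0%.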

Test [6] can be described thus: Quantitative High-Throughput drug screen in 47 multiple myeloma cell lines against the NCATS MIPE library collection: JJN3_DSMZ cell viability assay (AID 1918966; further: nearly all actives have a fitted effect of over 50% in size). Conditions: JJN3 myeloma cells viability, CellTiter-Glo ATP, 48 h; series mostly up to 45.8 µM. The procedure, abridged: (§3)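 Inhibition of cell viability is measured here. Each line was plated at 500 cells per well, treated with MIPE 4.0 drugs, kept 48 hours at 37C, then assayed for ATP content by CellTiter-Glo luminescence.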

Test [7] is described as follows: Quantitative High-Throughput drug screen in 47 multiple myeloma cell lines against the NCATS MIPE library collection: KMS27_JCRB cell viability assay (AID 1918970). Further: nearly all actives have a fitted effect of over 30% in size. The settings on record: KMS27 myeloma cells, CellTiter-Glo ATP viability, 48 h; viability (% of DMSO): at 45.8 µM (top of the series). The procedure, abridged: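 Viability inhibition screen, 48 h compound exposure, luminescent ATP read-out.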

Test [8] in a line: Quantitative High-Throughput drug screen in 47 multiple myeloma cell lines against the NCATS MIPE library collection: KMS12BM_JCRB cell viability assay (AID 1918971). Further: nearly all actives have a fitted effect of over 35% in size. The settings on record: KMS12BM myeloma viability, CellTiter-Glo ATP, 48 h; series mostly up to 45.8 µM. The gist of the method:
as §2

Test [9] is described as follows: Quantitative High-Throughput drug screen in 47 multiple myeloma cell lines against the NCATS MIPE library collection: KMS20_JCRB cell viability assay (AID 1918973). Further: nearly all actives have a fitted effect of over 45% in size. Conditions: CellTiter-Glo ATP, 48 h; series mostly up to 45.8 µM. The procedure, abridged: as §3
Test [10] can be described thus: Quantitative High-Throughput drug screen in 47 multiple myeloma cell lines against the NCATS MIPE library collection: KMS26_JCRB cell viability assay (AID 1918975). Further: nearly all actives have a fitted effect of over 45% in size. Conditions: KMS26 myeloma cells viability, CellTiter-Glo ATP, 48 h; series mostly up to 45.8 µM. The procedure, abridged: as §2
A short description of test [11]: Quantitative High-Throughput drug screen in 47 multiple myeloma cell lines against the NCATS MIPE library collection: MMM1_PLB cell viability assay (AID 1918976). Further: nearly all actives have a fitted effect of over 35% in size. The settings on record: MMM1 myeloma cells viability, CellTiter-Glo, 48 h; series mostly up to 45.8 µM. The gist of the method:
(§4)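 Plated at 500 cells per well, myeloma lines received MIPE 4.0 compounds by pin tool. Following 48 h culture at 37 °C, CellTiter-Glo luminescence gave viability relative to DMSO and media-only controls.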

The nature of test [12]: Quantitative High-Throughput drug screen in 47 multiple myeloma cell lines against the NCATS MIPE library collection: MOLP8_DSMZ cell viability assay (AID 1918977). Further: nearly all actives have a fitted effect of over 45% in size. Conditions: MOLP8 myeloma viability, CellTiter-Glo ATP luminescence, 48 h; series mostly up to 45.8 µM. The gist of the method: as §4
Test [13] can be described thus: Quantitative High-Throughput drug screen in 47 multiple myeloma cell lines against the NCATS MIPE library collection: NCIH929_DSMZ cell viability assay (AID 1918978). Further: nearly all actives have a fitted effect of over 35% in size. The settings on record: NCI-H929 myeloma viability, CellTiter-Glo ATP, 48 h; series mostly up to 45.8 µM. The gist of the method:
as §4

A short description of test [14]: Quantitative High-Throughput drug screen in 47 multiple myeloma cell lines against the NCATS MIPE library collection: H1112_PLB cell viability assay (AID 1918967; further: nearly all actives have a fitted effect of over 30% in size). Conditions: H1112 myeloma cells viability, ATP luminescence, 48 h; series mostly up to 45.8 µM. The procedure, abridged:
as §3

Test [15] in a line: Quantitative High-Throughput drug screen in 47 multiple myeloma cell lines against the NCATS MIPE library collection: Karpas25_ECACC cell viability assay (AID 1918968; further: nearly all actives have a fitted effect of over 35% in size). Conditions: Karpas25 myeloma viability, CellTiter-Glo ATP, 48 h; series mostly up to 45.8 µM. The gist of the method: as §3
A short description of test [16]: Quantitative High-Throughput drug screen in 47 multiple myeloma cell lines against the NCATS MIPE library collection: KMS12PE_JCRB cell viability assay (AID 1918972). Further: nearly all actives have a fitted effect of over 30% in size. Conditions: KMS12PE myeloma viability, CellTiter-Glo ATP, 48 h; series mostly up to 45.8 µM. The gist of the method:
as §2

Test [17] in a line: Quantitative High-Throughput drug screen in 47 multiple myeloma cell lines against the NCATS MIPE library collection: OCIMY1_PLB cell viability assay (AID 1918979). Further: nearly all actives have a fitted effect of over 35% in size. The settings on record: OCI-MY1 myeloma viability, CellTiter-Glo ATP, 48 h; series mostly up to 45.8 µM. The procedure, abridged: as §4
A short description of test [18]: Quantitative High-Throughput drug screen in 47 multiple myeloma cell lines against the NCATS MIPE library collection: JIM1_ECACC cell viability assay (AID 1918964). The settings on record: JIM1 myeloma viability, CellTiter-Glo ATP luminescence, 48 h; series mostly up to 45.8 µM. The procedure, abridged: as §3

Results filed as inconclusive are left out. Activity calls are given as the source filed them. The call rests on the fitted dose curve; in most records, active means well fitted curve in the direction sought with a large enough effect; inconclusive means small, poorly fitted or top-dose-only effect, or another doubt; inactive means no such curve, though single readings can be large; an effect the other way counts as inactive or inconclusive.
Potency means the concentration at half of the fitted maximal effect.

As to `O=C(Nc1cccc(Nc2ncc(Br)c(NCCc3cnc[nH]3)n2)c1)N1CCCC1`, the Potency entry in [1], in test [2] and in [7] was “inactive” each time. Besides, the Potency in [3] is 1.18 µM (active); in [4] it was 6.62 µM (active); in [5] it was 0.743 µM (active); in test [6], 11.8 µM (active); in [8], 18.7 µM (active); in test [9], 5.9 µM (active). The Potency in test [10] is 10.5 µM (active); in [11], 18.7 µM (active); in test [12], 6.62 µM (active); in test [13], 7.43 µM (active).

As to `COc1cccc2c1C(=O)c1c(O)c3c(c(O)c1C2=O)C[C@@](O)(C(=O)CO)C[C@@H]3O[C@H]1C[C@H](N)[C@H](OC2CCCCO2)[C@H](C)O1` (stereo partly specified), the Potency result in [1], in test [2], in test [7] and in [16] was “inactive” in each case. The Potency in test [3] is 2.09 µM (active); in test [5], 0.469 µM (active); in test [6] it was 1.87 µM (active); in test [14], 1.48 µM (active); in test [15], 1.05 µM (active); in [8] it was 2.09 µM (active). Further, the Potency in test [9] was 1.18 µM (active); in [10], 2.96 µM (active); in test [11] it was 1.18 µM (active); in test [12] it was 1.18 µM (active); in test [13], 0.935 µM (active); in test [17] it was 14.8 µM (active).

Regarding `O=C(C=CC#Cc1cccc(NS(=O)(=O)c2ccccc2)c1)NO`, the Potency in test [1] is 1.87 µM (active); in test [2] it was 0.526 µM (active); in test [3] it was 2.35 µM (active); in [18], 1.32 µM (active); in [5] it was 0.743 µM (active); in test [6], 2.35 µM (active). In addition, the Potency was 2.96 µM (active) in [14]; 0.833 µM (active) in test [15]; 1.48 µM (active) in test [8]; 1.18 µM (active) in test [16]; 2.35 µM (active) in test [9]; 3.32 µM (active) in test [10]. The Potency in test [12] is 0.935 µM (active); in [13] it was 1.18 µM (active); in test [17] it was 2.96 µM (active).

Regarding `COc1cccc2c1C(=O)c1c(O)c3c(c(O)c1C2=O)C[C@@](O)(C(=O)CO)C[C@@H]3O[C@H]1C[C@H](N)[C@@H](O)[C@H](C)O1`, the Potency in [1] is 2.35 µM (active); in test [2] it was 2.09 µM (active); in test [3], 0.743 µM (active); in [4] it was 0.935 µM (active); in test [5] it was 0.166 µM (active); in [6] it was 0.662 µM (active). In addition, the Potency in test [14] is 0.59 µM (active); in test [15] it was 0.418 µM (active); in [7], 0.935 µM (active); in test [8], 0.469 µM (active); in test [16], 2.35 µM (active); in [9] it was 0.166 µM (active). The Potency is 1.48 µM (active) in test [10]; 0.469 µM (active) in test [11]; 0.372 µM (active) in test [12]; 0.235 µM (active) in test [13]; 1.66 µM (active) in test [17].

On to `CC(=O)OCC(=O)[C@@]1(O)CC[C@H]2[C@@H]3CCC4=CC(=O)CC[C@]4(C)[C@@H]3C(=O)C[C@@]21C`, for which the Potency result in test [1], in test [2], in test [3], in [4], in test [18] and in test [14] was “inactive” throughout. Besides, the Potency result in test [7], in test [8], in test [16], in test [9], in test [10] and in test [12] was “inactive” each time. Further, the Potency entry in test [13] and in [17] was “inactive” each time.

Consider `C=C1CCC2[C@](C)(CO)C(O)CC[C@]2(C)C1CC=C1C(=O)OCC1O` (stereo partly specified), for which the Potency entry in test [1], in test [2], in test [3], in test [4], in test [5] and in [14] was “inactive” in each case. For the same compound, the Potency result in test [16] and in test [17] was “inactive” each time.

For `Cc1noc(-c2ccc(CSCCC(=O)O)cc2)c1NC(=O)OC(C)c1ccccc1Cl` (stereo unspecified), the Potency result in [1], in test [2], in test [3], in test [4], in [14] and in [7] was “inactive” in each case. The Potency entry in test [8], in test [10], in test [12] and in [13] was “inactive” each time.

Take `CC(Oc1ccc(O)cc1)(P(=O)(O)O)P(=O)(O)O`: the Potency result in [1], in test [2], in test [3], in test [4], in test [18] and in [14] was “inactive” each time. Besides, the Potency entry in test [7], in [16], in test [10], in [11], in [12] and in test [13] was “inactive” throughout. Besides, in [17], the Potency result was “inactive”.
